ClpP mod: qHTS Assay for Activators of ClpP | Potency, µM (titrated, usually from 57.5 µM) | 1.9% of 340,000 active | purified B. subtilis ClpP, FRET peptide cleavage, 20 min; active = well fitted falling curve with a large enough effect; inconclusive = small, poorly fitted or top-dose-only effect; inactive = no such curve, though single readings can be large or run the other way; also: the source files actives as falling curves though it sought activators and does not explain the sign; nearly all actives have a fitted effect of over 65% in size
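FRET quenching reversal measured ClpP activation: 10 microg/mL B. subtilis ClpP at pH 8 with the FRET-FV decapeptide, read at 430 nm after 320 nm excitation. The 20-min minus 0-min signal was scaled between DMSO/no-enzyme wells and ADEP (5.8 microM final).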
D3 ag: qHTS of D3 Dopamine Receptor Agonist: qHTS | D(3) dopamine receptor (Homo sapiens), P35462 | D3R DiscoveRx beta-arrestin cells, luminescence, 90 min | max activation, % | 0.58% of 410,000 active | AID 652048, 2013; in the data active = max activation above about 30%
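Agonist mode: compounds and dopamine controls were applied to plated cells for 90 min at 37 degrees C after an overnight attachment at 1500 cells/well. Luminescent read-out followed 30 - 60 minutes at room temperature with DiscoveRx detection reagent.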
GLP-1R inv ag: qHTS of GLP-1 Receptor Inverse Agonists (Inhibition Mode); HEK293 GLP-1R CRE-luciferase, luminescence, 24 h; GLP-1R form is constitutively active; Potency, µM (series often up to 38.3 µM), most hits filed as inhibitors; 1.6% of 410,000 active; also: nearly all actives have a fitted effect of over 55% in size
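HEK293 cells stably co-expressing a cAMP-responsive luciferase reporter and constitutively active GLP-1R were seeded, incubated 12 h, then exposed to compounds for 24 h at 37 C. Luminescence was read 12 min after detection reagent; inverse agonists lower signal.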
GLP1R cytotox: qHTS of GLP-1 Receptor Inverse Agonists: Cytotox Screen | HEK293 cAMP-luciferase reporter cells, luminescence, 24 h | Potency, µM (top dose mostly 38.3 µM), hits mostly inhibitors | 0.13% of 410,000 active | AID 624418, 2012;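 also: loss of luciferase light is scored as toxicity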
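Seeding density was 200 cells/uL; after overnight-length (12 h) culture, 23 nL compounds went on for 24 h at 37 °C. Readout used a luciferase detection reagent, luminescence taken after 12 min at room temperature.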
GLP-1R agonist: qHTS of GLP-1 Receptor Agonists; Glucagon-like peptide 1 receptor (Homo sapiens), P43220; HEK293 GLP-1R CRE-luciferase, luminescence, 4-6 h; cells express a hypersensitive GLP-1R form; Potency, µM (top dose mostly 45.6 µM), most hits filed as activators; 0.007% of 380,000 active
D3 antag: qHTS of D3 Dopamine Receptor Antagonist: qHTS. 2.5% of 360,000 active. D(3) dopamine receptor (Homo sapiens), P35462. max response, negative = inhibition, %. D3R cells, DiscoveRx beta-arrestin luminescence, antagonist mode; stronger effect = lower value. AID 652054, 2013; in the data active = max response below about -50%; inconclusive = no clear call, values can overlap the other calls
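Cells plated overnight at 1500 cells/well, then exposed to library compounds with dopamine controls for 90 minutes at 37 degrees C. DiscoveRx reagent added for 30–60 minutes at room temperature; luminescence read, quantitative HTS format.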
Numbers stand for hits; 0 = inactive; ? = inconclusive; - = not tested or not shown; ! = a repeat was not active; [ ] = dose if it differs, or a comment. Compounds with a hit are over-represented: about 5.7% of the library has one in this group of screens. Unless noted, calls follow the shape of the dose curve; as a rule, active = well fitted curve in the direction sought with a large enough effect; inconclusive = small, poorly fitted or top-dose-only effect, or another doubt; inactive = no such curve, though single readings can be large; an effect the other way counts as inactive or inconclusive.

SMILES	ClpP mod	D3 ag	GLP-1R inv ag	GLP1R cytotox	GLP-1R agonist	D3 antag
COCCNC(=O)c1cc(-c2cccs2)on1	0	0	0	0	0	0
CC(=O)Nn1c(-c2ccccc2)cc2ccccc21	14µM	0	0	0	0	0
Cc1ccc(Nc2cc(C)c3ccc(O)cc3n2)cc1C	0	0	?	0	0	-57
Cc1cccc(-n2cc(-c3ccccc3)c3c(NN4CCOCC4)ncnc32)c1	0	0	0	0	0	0
O=c1c2c3c(sc2nc2n1CCC2)CCC3	0	0	0	0	0	-52
Cc1ccc(OCCC(=O)Nc2cc(S(=O)(=O)N3CCOCC3)ccc2N2CCCC2)cc1	0	0	0	0	0	0
CNC(=S)N/N=C/c1cc(C)ccc1C	0	0	?	?	0	0
Cn1c(=O)c2c(ncn2CC(O)CNc2ccc(Cl)cc2)n(C)c1=O (configuration not stated)	0	0	0	0	0	0
CCOc1ccccc1NC(=O)c1cc(S(=O)(=O)N2CCN(CC)CC2)ccc1Cl	0	0	?	0	0	0
CNC(=S)NC1CC2CCCC(C1)N2Cc1ccccc1OC (configuration not stated)	0	0	0	0	0	-61.6
CC1(c2ccccc2)CC(C)(C)N(C(=O)c2ccccc2Cl)c2ccccc21 (configuration not stated)	0	0	0	0	-	-
CC(=O)Nc1ccn(C2COC(COC(=O)c3ccccc3)O2)c(=O)n1 (configuration not stated)	-	0	-	-	0	-
COc1ccc(N2C(=O)NC3CC2(C)Oc2ccccc23)cc1 (configuration not stated)	-	0	0	0	0	0
Cc1ccc(S(=O)(=O)NC(=O)C2(C)CCN2C(=O)CCc2ccc(Cl)cc2Cl)cc1 (configuration not stated)	0	0	0	0	0	?
Cc1csc(=N)n1CC(=O)N1CCc2ccccc21	0	0	0	0	0	-86
CCC(C(=O)NCCC(C)C)n1ccc2cc(S(=O)(=O)N3CCCCC3)ccc21 (configuration not stated)	0	0	7.9µM	0	0	0
O=C(Cn1sc2ccccc2c1=O)Nc1ccc(Br)cc1	0	0	0	0	0	0
CCN(C(=O)Cn1c(=O)n(Cc2ccccc2)c(=O)c2c1c1cc(OC)ccc1n2C)c1ccccc1	?	0	0	0	0	-
COc1ccc(-n2nnnc2C(c2ccccc2OC(F)(F)F)N2CCN(C/C=C/c3ccccc3)CC2)cc1 (configuration not stated)	0	0	?	0	0	-96
Cc1ccc(Cl)cc1NC(=O)COC(=O)CN1C(=O)C2CCCCC2C1=O (configuration not stated)	0	0	0	0	0	0
CC(Cc1cccs1)NC(=O)Nc1cccc(Cl)c1 (configuration not stated)	0	0	11.2µM	0	0	0
Cc1onc(-c2c(F)cccc2Cl)c1C(=O)OCC(=O)N(C)c1ccccc1	0	0	?	0	0	0
O=C(CN1CCCCC1)N1c2ccccc2CCc2ccccc21	0	0	0	0	0	0
O=C(NN=C1CCCC1)C1COc2ccccc2O1 (configuration not stated)	0	43.1	0	0	0	0
Cc1ccccc1N1CCN(Cc2c[nH]c3ccccc23)CC1	0	0	?	?	0	-86
SMILES	ClpP mod	D3 ag	GLP-1R inv ag	GLP1R cytotox	GLP-1R agonist	D3 antag
Cc1cc(-c2ccc(C)c(S(=O)(=O)N(Cc3cccs3)C(C)C)c2)on1	0	0	13µM	0	-	-
COc1cc(C(=O)Nc2ccc(OCc3cc(=O)n4cccc(C)c4n3)cc2)cc(OC)c1OC	0	0	0	0	-	-
CC(=O)Nc1cc2c3ccccc3ccc2c2ccccc12	31.6µM	0	0	0	0	0
CCC(C)(C)C1CCc2[nH]nc(C(=O)NC3CCCCC3)c2C1 (configuration not stated)	0	0	?	0	0	-62.2
CC1CN(C(=O)CCC(=O)NCCCN2CCN(Cc3ccccc3)CC2)c2cc(Cl)ccc2O1 (configuration not stated)	0	0	?	0	0	-90
Cc1nnc(SCc2ccc(Cl)cc2)c2cc3occc3n12	0	0	0	0	-	-
COc1ccc(Nc2nc(N)nc(CSc3nc4ccccc4s3)n2)cc1	0	0	0	0	-	-
CCN(CC)C(=O)c1c([N+](=O)[O-])c(C(C)(C)C)nn1C	25.1µM	0	0	0	0	0
CCOC(=O)CSc1nc(C)c2cc(OC)ccc2n1	14µM	0	0	0	0	0
CC(C)CNC(=O)[C@H]1N2C(=O)c3ccccc3C2SC1(C)C (some centres not stated)	28µM	0	0	0	0	0
COC(=O)c1cc2ccccc2c(-c2c(OC)c(C(=O)OC)cc3ccccc23)c1OC	25.1µM	0	?	0	0	0
CC(C)CCNC(=O)c1onc(CSc2ccc(Cl)cc2)c1C(=O)NCCC(C)C	0	0	10µM	0	0	0
COCCCNC(=O)c1cnc2sc(N3CCCCC3)nn2c1=O	0	0	0	0	-	-
CC(C)c1nnc(NC(=O)c2nc(S(=O)(=O)Cc3ccccc3F)ncc2Cl)s1	0	0	?	?	0	-51
N#C/C(=C\c1ccc(N2CCOCC2)o1)C(=O)NCC1CCCO1 (configuration not stated)	0	0	0	0	0	-82
COc1cccc(C(c2nnnn2C(C)(C)C)N2CCN(C/C=C/c3ccccc3)CC2)c1OC (configuration not stated)	0	0	?	0	0	-102
O=c1c2c3c(sc2nc2n1CCC2)CCCCC3	0	0	0	0	?	0
CCS(=O)(=O)N1CCN(Cc2c[nH]c3ccccc23)CC1	0	0	0[7.66 µM]	0[7.66 µM]	0	0
COCCn1c(-c2ccc(OC)cc2)cnc1SCC(=O)Nc1cc(C)on1	0	0	0	0	0	-70
COc1cccc(-c2onc3ccc(C4(C)OCCO4)cc23)c1	-	31.8	?	0	0	0
COc1ccc(N=Cc2cc(Cc3ccccc3Cl)cc([N+](=O)[O-])c2O)cc1OC	0	0	0	0	0	-96
OC1CCCN(C(=S)NCc2ccccc2)C1 (configuration not stated)	-	0	0	0	0	-73
